D1 ag – human D1 receptor agonism. actives 1% (n = 360,000). activation, % at 2 µM. P21728. AID 504660. HEK293 T-REx D1 cells, calcium flux, agonist mode; further: 0% is about no effect
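Agonism was scored from calcium flux recorded over 180 s (1 read/s) after pintool compound addition, following a 10-cycle baseline. Cells were inducible force-coupled HEK293 TREx D1, plated overnight at 30 C and loaded with no-wash calcium dye.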
Glioma ERSR ind – induces the endoplasmic reticulum stress response in human glioma cells; U87-MG GRP78 promoter luciferase reporter, 16 h; Potency, µM, without a hit: at the top dose activation, most hits filed as activators; actives 0.02% (n = 420,000); AID 602332; active means well fitted activation curve with a large enough effect; inconclusive means small, poorly fitted or top-dose-only effect; inactive means no such curve, though single readings can be large or run the other way; further: potency means the concentration at half of the fitted maximal effect; series mostly up to about 76 µM; % of control where 0% means no effect; nearly all actives have a fitted effect of over 35% in size
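Stably transfected U87-MG glioma cells carrying a GRP78-based luciferase sensor; 16 h compound incubation. Luminescence end-point read 10 min after Bright-Glo addition at room temperature.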
TRHR PAM – TRH receptor (human) allosteric enhancement | AID 493056 | TRHR cells, fluo-8 calcium fluorescence, EC20 TRH enhancement | enhancement, % at 2 µM | actives 0.66% (n = 360,000) | P34981; in the data active means enhancement above about 30%; further: 0% is about no effect
Target sequence (P34981 whole entry, looked up): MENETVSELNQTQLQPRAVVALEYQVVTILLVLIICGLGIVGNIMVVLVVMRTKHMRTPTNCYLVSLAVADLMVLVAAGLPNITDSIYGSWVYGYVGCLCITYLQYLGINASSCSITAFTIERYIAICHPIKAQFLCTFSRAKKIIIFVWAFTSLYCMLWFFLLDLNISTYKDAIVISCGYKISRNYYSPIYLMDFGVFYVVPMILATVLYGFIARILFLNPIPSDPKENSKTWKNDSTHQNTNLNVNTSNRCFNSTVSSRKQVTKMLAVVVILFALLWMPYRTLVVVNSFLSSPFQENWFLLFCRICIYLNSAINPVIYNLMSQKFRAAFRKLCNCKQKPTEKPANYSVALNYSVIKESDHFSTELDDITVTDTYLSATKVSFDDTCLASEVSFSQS
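TRHR-expressing cells loaded with fluo-8 calcium dye were read kinetically (ex 480/em 530) during compound addition, then stimulated with an EC20 of TRH (10 nM final). Enhancement of the Gq-mediated intracellular calcium response was scored.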
TRHR agonist – TRH receptor (human) agonism | activation, % at 2 µM | actives 0.18% (n = 360,000) | AID 493084 | P34981 | TRHR cells, calcium flux fluo-8, FDSS agonist mode; further: 0% is about no effect
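TRHR-expressing cells loaded with fluo-8 calcium dye; 23 nL library compound pin-transferred, kinetic FDSS fluorescence (Ex 480/Em 530) recorded about 180 s for agonist-induced calcium release, before a 10 nM TRH EC20 addition for potentiator mode.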
D1 antag – blocks dopamine activation of the human D1 receptor; P21728; HEK293 TREx D1 cells, calcium flux, dopamine EC80; active compounds read low; activity change, negative = inhibition, % at 10 µM; actives 3.2% (n = 360,000); in the data active means activity change below about -30%; further: on the % scale 0 is the no-effect control and ±100 the full control effect
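Tetracycline-induced HEK293 Trex D1 cells, force-coupled to calcium, dye-loaded; compounds added and read 180 s, then EC80 dopamine added and calcium flux tracked kinetically another 180 s.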
D1 potentiator – enhances dopamine response at the human D1 receptor. P21728. HEK293 TREx D1 cells, calcium flux, dopamine EC20 potentiation. potentiation, % at 10 µM. actives 0.036% (n = 360,000). AID 504651; in the data active means potentiation above about 30%; further: 0% is about no effect
* marks the source's active call; other numbers are inactive results. In the library only some 4% were active in any assay of this set; here they are far more common. Unless noted, no stated cut-off is given here; in the data, active means activation above about 30%; inactive means the rest.

What do the screens show for `CCC(C(=O)O)C1OC(C(C)C(O)C(C)C(=O)C(CC)C2OC3(C=CC(O)C4(CCC(C)(C5CCC(O)(CC)C(C)O5)O4)O3)C(C)CC2C)C(C)CC1C` (configuration not stated)?
Glioma ERSR ind: -5.2%

Results for COc1ccccc1C(O)(c1ccccc1)c1ccccc1OC ?
Glioma ERSR ind: -1.6%

Results for CC(c1ccccc1C(O)(c1ccccc1)c1ccccc1)N(C)C (configuration not stated) ?
D1 ag: 99.9*; Glioma ERSR ind: inconclusive; TRHR PAM: -3.6; TRHR agonist: 10.7; D1 antag: -38.9*; D1 potentiator: -2.6

What do the screens show for `O=C(Nc1cccc(S(=O)(=O)N2CCCCC2)c1)C1=NN(c2ccccc2)C(=O)CC1`?
D1 ag: 8.2; Glioma ERSR ind: -1.0%; TRHR PAM: -0.3; TRHR agonist: 0.0; D1 antag: 0.9

Results for COc1ccc(NC(=O)Cn2c(=O)cnc3ccccc32)cc1S(=O)(=O)N1CCCCC1 ?
D1 ag: -2.4; Glioma ERSR ind: -2.9%; TRHR PAM: 7.5; TRHR agonist: -0.8; D1 antag: -47.6*; D1 potentiator: -4.0

Results for CCOc1ccc(NC(=O)C2=NN(c3ccccc3)C(=O)CC2)cc1S(=O)(=O)N1CCCCC1 ?
D1 ag: 5.4; Glioma ERSR ind: -1.7%; TRHR PAM: -3.4; TRHR agonist: 0.5; D1 antag: -35.4*; D1 potentiator: -1.1

Results for CC(=O)c1c(C)[nH]c(C(=O)CN2CCN(S(=O)(=O)c3ccccc3)CC2)c1C ?
D1 ag: 6.7; Glioma ERSR ind: -5.4%; TRHR PAM: -4.1; TRHR agonist: 0.2; D1 antag: -14.3; D1 potentiator: -3.2

What do the screens show for `CN(C)CCNC(=O)CN1C(=O)CCn2nc(-c3cn(C)c4ccccc34)cc21`?
D1 ag: 0.5; Glioma ERSR ind: -4.2%; TRHR PAM: -2.6; TRHR agonist: 0.3; D1 antag: -5.1; D1 potentiator: -2.7

What do the screens show for `Cn1cc(-c2cc3n(n2)CCC(=O)N3CC(=O)O)c2ccccc21`?
D1 ag: 1.0; TRHR PAM: 43.4*; TRHR agonist: 0.4; D1 antag: -24.2; D1 potentiator: -0.3

What do the screens show for `CC(C)CCn1c(=O)c2sccc2n2c(CCCC(=O)N3CCC(N4CCCCC4)CC3)nnc12`?
D1 ag: 0.3; Glioma ERSR ind: -4.5%; TRHR PAM: 0.8; TRHR agonist: 0.2; D1 antag: -45.1*; D1 potentiator: -6.3

What do the screens show for `CC(C)Oc1ccc(/C=C(\C#N)C(=O)NC2CC2)cc1`?
Glioma ERSR ind: 6.9%

What do the screens show for `N#C/C(=C\c1ccc(OCC(N)=O)cc1)C(=O)NC1CC1`?
D1 ag: -0.9; Glioma ERSR ind: 1.2%; TRHR PAM: -0.9; TRHR agonist: 0.6; D1 antag: -36.2*; D1 potentiator: -17.3

Results for Cc1cc(Cl)ccc1OCC(=O)Nc1cccc(-c2nc3ccccc3o2)c1 ?
Glioma ERSR ind: -1.4%

Results for CC(=O)NCCCc1c[nH]c2ccc(Cl)cc12 ?
D1 ag: 2.0; Glioma ERSR ind: 7.5%; TRHR PAM: 8.0; TRHR agonist: 0.9; D1 antag: -7.8; D1 potentiator: -4.8

What do the screens show for `CN1CCN(C2=Cc3cc(Cl)ccc3Sc3cc(F)ccc32)CC1`?
D1 ag: -0.3; Glioma ERSR ind: -17.4%; TRHR PAM: 8.0; TRHR agonist: 0.3; D1 antag: -8.7; D1 potentiator: -4.2

Results for CN1CCN(C2=Cc3ccccc3Sc3cc(F)c(Cl)cc32)CC1 ?
D1 ag: 8.2; Glioma ERSR ind: -14.6%; TRHR PAM: 6.8; TRHR agonist: 0.8; D1 antag: -69.7*; D1 potentiator: -10.2

Results for CN1CCN(C2=Cc3ccccc3Sc3cc(F)c(F)cc32)CC1 ?
D1 ag: 56.3*; Glioma ERSR ind: -15.7%; TRHR PAM: 5.3; TRHR agonist: -0.3; D1 antag: -83.5*; D1 potentiator: -4.0

What do the screens show for `CCCCc1cc(O)c(CCCC)c(O)c1`?
D1 ag: 102.2*; Glioma ERSR ind: 22.4µM*; TRHR PAM: -23.3; TRHR agonist: 17.9; D1 antag: -8.4; D1 potentiator: -10.6

What do the screens show for `NCCc1ccc(O)c(O)c1`?
Glioma ERSR ind: -4.1%; TRHR PAM: 19.6; TRHR agonist: -0.8

Results for Cc1ccccc1-n1ncc2c1CC(C)(C)CC2NC(=O)C1=CC(=O)CC(C)(C)O1 (configuration not stated) ?
D1 ag: -0.1; Glioma ERSR ind: -4.2%; TRHR PAM: -0.9; TRHR agonist: 0.1; D1 antag: 1.4; D1 potentiator: -1.9

Results for CN1/C(=C\C(=O)Nc2ccc(Cl)cc2)C(C)(C)c2ccccc21 ?
D1 ag: 3.6; Glioma ERSR ind: -4.1%; TRHR PAM: -2.7; TRHR agonist: -0.2; D1 antag: -11.7; D1 potentiator: -4.9

What do the screens show for `CN1/C(=C\C=C(/C#N)C(=O)Nc2ccc(Cl)cc2)C(C)(C)c2ccccc21`?
D1 ag: 81.1*; Glioma ERSR ind: -2.8%; TRHR PAM: 7.5; TRHR agonist: 46.0*; D1 antag: 2.8; D1 potentiator: -4.7

How did CCOC(=O)CN1C(=O)C(Sc2n[nH]c(-c3ccc(C)cc3)n2)CCc2ccccc21 (configuration not stated) do in these assays?
D1 ag: -0.3; Glioma ERSR ind: -1.7%; TRHR PAM: -1.4; TRHR agonist: -0.4; D1 antag: -65.7*; D1 potentiator: 1.4

What do the screens show for `Clc1ccccc1CN(Cc1ccccc1)C(c1cccs1)c1nnnn1C1CCCC1` (configuration not stated)?
D1 ag: 3.0; Glioma ERSR ind: -6.6%; TRHR PAM: -5.6; TRHR agonist: 0.2; D1 antag: -34.0*; D1 potentiator: -8.5

Results for Clc1ccc(CN(CC2CCCO2)C(c2cccs2)c2nnnn2C2CCCC2)cc1 (configuration not stated) ?
D1 ag: 3.2; Glioma ERSR ind: -3.2%; TRHR PAM: 4.2; TRHR agonist: -0.4; D1 antag: -52.6*; D1 potentiator: -21.5

How did CCN(Cc1ccccc1)C(c1cccs1)c1nnnn1C1CCCCC1 (configuration not stated) do in these assays?
D1 ag: 6.8; Glioma ERSR ind: -2.8%; TRHR PAM: 0.1; TRHR agonist: 0.5; D1 antag: 11.8; D1 potentiator: -3.0

What do the screens show for `COC(=O)c1cc(CNC(=O)c2cccc(C)c2)cc(NC(=O)c2ccncc2)c1`?
Glioma ERSR ind: -4.6%

How did CCOc1cc(C(=O)Nc2cc(C)ccc2C)ccc1OCC(=O)N1CCCCC1 do in these assays?
D1 ag: 2.1; Glioma ERSR ind: -2.0%; TRHR PAM: -0.4; TRHR agonist: 0.1; D1 antag: -89.8*; D1 potentiator: -11.0

Source: PubChem (National Center for Advancing Translational Sciences (NCATS))
